Measurements: PubChem BioAssay (NCI)
This is part of a sample that, as a whole, favours compounds with a hit. Of some 83,000 tested, about 20% had one in any assay.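 For each line, cells grew in 96-well plates with the test compound present at a single concentration for 48 hours.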 Unmarked numbers belong to inactive results. The source made the active and inactive calls.

System: HOP-62 NSCLC
Test: NCI-60 one-dose screen, 48 h (100 = growth as untreated, 0 = no growth, -100 = all killed)
Details: 10 µM unless noted
Description: Growth inhibition of the HOP-62 human Non-Small Cell Lung tumor cell line is measured as a screen for anti-cancer activity. Cells are grown in 96 well plates and exposed to the test compound for 48 hours. Compounds are tested at a single concentration, which is 10^-5 M for most compounds. The reported endpoint is percent growth (GI% or GIPRCNT), where numbers from 0 - 100% represent growth inhibition, and numbers from -100% - 0 represent cell death. For example, a value of 40 represents 60% growth inhibition. A value of 0 means no net growth occurred over the course of the experiment. A value of -40 indicates 40% of cells at the beginning of the experiment died by the end of the experiment. A value of -100 means all cells are dead at the end of the experiment.
NCI-60 Human Tumor Cell Lines Screen was performed using the standard one-dose NCI protocol, which is described in more detail at https://dtp.cancer.gov/discovery_development/nci-60/default.htm.
Compounds with GIPRCNT values below 10 were considered active. Activity score was based on GIPRCNT using the following formula: […]
Score is 0 for GIPRCNT values of 100 or above, 50 for GIPRCNT values of 0, and 100 for GIPRCNT values of -100.

Point of comparison: `O=c1cc(-c2ccc(Cl)cc2)[nH]c2ccccc12`, growth 79.3%. Against it:
- Cn1c(=O)c2[nH]c(NN)nc2n(C)c1=O — higher, 120%
- COc1ccc(/C=c2\nc3n(-c4ccccc4)c4nc5c6c(sc5c(=N)n4n-3c2=O)CCCC6)cc1 — higher, 88.1%
- O=C(NCCCNc1cc(-c2cn(-c3ccccc3)nc2-c2cccc(O)c2)ccn1)c1cccc(O)c1 — higher, 85.3%
- O=[N+]([O-])c1ccc(C2CC(c3ccccc3)=Nc3ccccc3S2)cc1 (stereo not given) — higher, 112%
- CCOc1c(C#N)nnc2c(C#N)c(NC(=O)c3ccccc3)nn12 — higher, 96.6%
- N#Cc1c(-c2cccc(Cl)c2)cc(-c2cccc(F)c2)[nH]c1=O — higher, 93.4%
- C[C@@]1(CCC#N)[C@H]2CC[C@@H]3[C@H]4[C@H](C(=O)/C=C/c5cccnc5)CC[C@]4(C#N)CC[C@@]3(C)[C@]2(C)CC[C@H]1C(=O)/C=C/c1cccnc1 — lower, 73.2%
- N=C1CCC(=N)c2c1c(O)c1ccccc1c2O — higher, 103%
- COc1ccc(/C=C/c2c(C(=O)/C=C/c3ccc(F)cc3)c(C)nc3ccccc23)cc1 — lower, 57.5%
- COc1cc(/C=N/Nc2ncc(-c3cc4cc5c(cc4o3)OCO5)s2)cc(OC)c1OC — higher, 81%
- CCOC(=O)/C=C/c1cc2cc(-c3csc4ccccc34)ccc2[nH]1 — lower, 76.7%
- CCCc1cc2c(=O)c(C(=O)OC)c[nH]c2cc1N(CC)CC — higher, 90%
- CCCCN(CCCC)CC(C)(C)C(O)c1ccc(OC)c2ccccc12 (stereo not given) — lower, 73.7%
- CCCCOc1nc2ccccc2cc1C1CNC(=O)c2ccccc2N1 (stereo not given) — lower, 23%
- O=C(c1ccccc1)c1c(/C=C/c2ccccc2)nc2ccccc2c1/C=C/c1ccc(Br)cc1 — higher, 101%
- CC(C)(C)CC(C)(C)Nc1c(-c2ccncc2)nc2cnccn12 — higher, 104%
- O=c1ccn2nc3ccccc3c2[nH]1 — higher, 88.4%
- COc1cc(C(=O)/C=C/c2c(-c3ccc(F)cc3)nc3sc(C)cn23)cc(OC)c1OC — lower, 79%
- COC(=O)c1c2c(c[n+]([O-])c1C)C(=O)C=CC2=O — higher, 104%
- COc1ccc2[nH]c(O)c(C(=Nc3ccc(N(C)C(=O)CN4CCN(C)CC4)cc3)c3ccccc3)c2c1 — lower, 23.5%
- C=CCn1c(C)nc2cc(Nc3nc(Cl)nc4ccccc34)ccc21 — higher, 108%
- COC(=O)c1c2c(c(C)[n+]([O-])c1C)C(=O)C(NCc1ccc(F)cc1)=CC2=O — lower, 48.2%
- Cc1cc(Cl)nc(NCc2cc(Nc3ccnc4cc(Cl)ccc34)ccc2F)n1 — lower, 76.7%
- CN(C)c1ccc(/C=C/C(=O)c2cccc(Nc3nc(Nc4ccccc4)nc(Nc4ccccc4)n3)c2)cc1 — higher, 86.5%
- COC(=O)c1ccc(CSc2nnc(-c3c(C)nc4ccc(C)cn34)o2)cc1 — higher, 89.6%
- C=C(C)[C@@H]1CC[C@]2(C(=O)NC3CCCCC3)CC[C@]3(C)[C@H](CC[C@@H]4[C@@]5(C)CCCNC(C)(C)[C@@H]5CC[C@]43C)[C@@H]12 — higher, 80.4%
- Cc1ccc(C(=O)C2=C(O)C(=O)N(Cc3cccnc3)C2c2ccccc2F)o1 (stereo not given) — higher, 91.6%
- COc1ccc2[nH]c(O)c(/C=c3/cc4c(c(-c5cc(OC)c(OC)c(OC)c5)n3)=Nc3ccccc3-4)c2c1 — higher, 86.2%
- COc1ccc(C(=O)COc2ccc(/C=C3\Oc4ccccc4C3=O)cc2)cc1 — higher, 90.8%
- COCCc1ccc(OCC(O)CNC(C)C)cc1 (stereo not given) — higher, 101%
- Cc1ccc(S(=O)(=O)NCC[C@@H]2C[C@H]2c2cc3ccccc3s2)cc1 — higher, 108%
- CCN1C(=O)N(CC)C2Nn3c(s/c(=C\c4cccc([N+](=O)[O-])c4)c3=O)=NC21 (stereo not given) — lower, 62.3%
- Cc1cc(NCCCCNc2ccnc3cc(Cl)ccc23)nc(Nc2ccc(C(=O)N3CCCCC3)cc2)n1 — lower, 21.2%
- Cc1ccc(Nc2ccc(Nc3ccc(C)cc3)c3c2C(=O)c2cccc(O)c2C3=O)cc1 — higher, 101%
- O=C1Nc2ccccc2/C1=C/c1cn(C(=O)c2c(Cl)cccc2Cl)c2ccccc12 — higher, 88.8%
- C(=N\Nc1ncc(-c2cc3cc4c(cc3o2)OCO4)s1)/c1ccco1 — lower, 62.1%

For `Cc1cc[c-]cc1.Fc1c[c-]c(-c2ccccn2)c(F)c1.[Pt+2].c1ccc(P(C[PH+](c2ccccc2)c2ccccc2)c2ccccc2)cc1`, the growth was 2.59% (active).
With `CCOC(=O)c1c2c(n3ccc(NC(=O)OC(C)(C)C)cc13)C(=O)c1ncccc1C2=O` the growth was -76.8% (active).
With `CC(=O)n1c(-c2ccc(Cl)cc2)nc2c(c1=O)C(c1ccc(Cl)cc1)c1sc3c(Cl)cccc3c1O2` (stereo not given) the growth was 7.03% (active).
